Screening results from PubChem BioAssay.
TRAIL sens C8 – caspase-8 TRAIL sensitization | inhibition (viability loss, TRAIL sensitization), % at 10 µM | 360,000 tested, 1% active | AID 624354 | NB7+C8 cells + TRAIL, ATPlite viability luminescence;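 active means compounds causing at least 50% loss of cell viability in the single-dose screen, relative to plate controls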
aSyn UTR inh – 5' untranslated region of α-synuclein, MLPCN primary screen. alpha-synuclein 5'UTR reporter, inhibitor activity. inhibition, % (tested at 7.5 µM). 300,000 tested, 0.82% active; in the data active means inhibition above about 60%;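 further: H4 neuroglioblastoma cells stably carrying SNCA 5'UTR luciferase fusion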
HSP90 refold inh – blocks HSP90-mediated luciferase refolding in reticulocyte lysate | 290,000 tested, 0.91% active | AID 1789 | Rabbit reticulocyte lysate, luciferase refolding luminescence, 3 h | inhibition, % at 5.6 µM;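 active means inhibition above the screen-wide mean plus 3 SD, computed separately per campaign, cut at about 16% in these data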;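 further: inhibitors lower the luminescence because luciferase stays unfolded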
TWEAK-Fn14 inh – TWEAK-Fn14 signaling inhibition; AID 1159606; inhibition, % at 10 µM; TWEAK-stimulated Fn14 reporter cells, luciferase luminescence, 8 h; 360,000 tested, 2% active; in the data active means inhibition above about 50%
TROY signal inh – blocks TROY-dependent signaling in reporter cells. Q293 LMP1-TROYcd NF-kB luciferase reporter, 4 h. inhibition, % at 10 µM. 360,000 tested, 0.98% active. AID 1347056;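 active means compounds whose plate-normalised and pattern-corrected inhibition of the luciferase reporter signal at the single screening dose is 50% or more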
HIF-2a block – inhibitors of HIF-2a. 786-0 RCC cells HIF-2a reporter, luciferase luminescence, overnight. inhibition, % at 18.8 µM. 360,000 tested, 0.72% active. AID 624352;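 active means inhibition of the luminescence signal of 40% or more relative to plate controls, in a single-dose primary screen at 18.75 µM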
Each line names hits and unclear results; the compound was inactive in the other large screens. Sampled rows, rich in hits. Any-hit rate of the full collection: about 3.9%.

O=C(Nc1cc(S(=O)(=O)N2CCOCC2)ccc1O)c1ccc(S(=O)(=O)N2CCCCC2)cc1	none (no result: aSyn UTR inh, HSP90 refold inh)
CCOC(=O)c1c(C)c2c(=O)[nH]cnc2n1-c1ccccc1	TWEAK-Fn14 inh 62.9
CSc1ncc(Cl)c(C(=O)Nc2ccc(NC(C)=O)cc2)n1	none
Cc1cc(=O)[nH]c(NNC(=O)c2ccc(Cl)cc2)n1	none (no result: aSyn UTR inh, HSP90 refold inh)
COc1ccc(NC(=O)/C(Cl)=C(/Cl)S(=O)Cc2ccc(Cl)cc2)cn1 (stereo not drawn)	TWEAK-Fn14 inh 100.8, TROY signal inh 89.8, HIF-2a block 97.3 (no result: aSyn UTR inh)
Cc1onc(C(=O)N2CCC(C(N)=O)CC2)c1-c1ccccc1Cl	TWEAK-Fn14 inh 87
COc1ccc(N=C2S/C(=C\c3ccc(N4CCOCC4)o3)C(=O)N2CCc2c[nH]c3ccccc23)cc1	TWEAK-Fn14 inh 97, HIF-2a block 92
Cc1cc(N2CCN(C)CC2)ccc1NC(=O)c1ccc(-c2ccc(Cl)cc2)o1	TWEAK-Fn14 inh 94, TROY signal inh 80, HIF-2a block 41 (no result: HSP90 refold inh)
Cc1ccccc1-n1c(-c2csc(C)c2C)n[nH]c1=S	none
CN1C(=O)/C(=C\c2ccc(N(C)C)cc2)OC1=S	none
O=C(NCC1CC1)c1ccc2c3n(nc2c1)-c1ccccc1CO3	TRAIL sens C8 83 (no result: HSP90 refold inh)
COc1cccc(N2CCN(S(=O)(=O)c3ccc(-c4cnc(C5CC5)o4)cc3)CC2)c1	none
O=C(Cc1ccccc1)Nc1nc(-c2ccc(F)c(F)c2)cs1	none
CCCOc1cccc(-c2cc(C(=O)N/N=C/c3ccccn3)c3ccccc3n2)c1	TWEAK-Fn14 inh 94
COC(=O)c1cc(=O)n(-c2ccccc2)c(=Nc2ccccc2)s1	none
COc1ccc(OCCC(=O)OCC(=O)Nc2cccc(Br)c2)cc1	TWEAK-Fn14 inh 101
Cc1nn2cc(-c3ccccc3)nc2s1	TWEAK-Fn14 inh 57.0
Cc1nc2ccccc2n1/N=C/c1ccc([N+](=O)[O-])s1	TWEAK-Fn14 inh 70.4
O=C(COC(=O)C12CC3CC(CC(O)(C3)C1)C2)Nc1ccccc1OC(F)F	none
CN(Cc1cnn(-c2ccccc2)c1)C(=O)c1cccc(S(=O)(=O)Nc2ccccc2F)c1	none (no result: aSyn UTR inh, HSP90 refold inh)
Cc1cccc(Nc2nc(N)nc(CCl)n2)c1	TRAIL sens C8 90
COc1ccc(S(=O)(=O)Nc2cc(S(=O)(=O)N3CCOCC3)ccc2OC)cc1	none (no result: aSyn UTR inh, HSP90 refold inh)
Cc1cccc(NC(=O)c2nc[nH]c2C(=O)NCCCCNC(=O)c2[nH]cnc2C(=O)Nc2cccc(C)c2)c1	none (no result: aSyn UTR inh, HSP90 refold inh)
C#CC[N+](C)(C)CCCCCCCCCC	aSyn UTR inh 75.3
CCN1C(=O)/C(=C\c2nc3ccccc3c(=O)n2CC)c2ccccc21	none
CC(=Nc1ccccc1)C1=C(O)C(Cc2cccc(F)c2)NC1=O (stereo not drawn)	none (no result: aSyn UTR inh, HSP90 refold inh)
Cc1ccc(NC(=S)NNC(=S)Nc2ccc(C)cc2C)cc1	aSyn UTR inh 113
COc1ccc(-c2ccc3oc(-c4ccsc4)cc(=O)c3c2)cn1	TROY signal inh 63 (no result: aSyn UTR inh, HSP90 refold inh)
Cc1ccc(S(=O)(=O)N(C)c2ccc3c(c2)C(=O)c2ccccc2-3)cc1	none (no result: aSyn UTR inh, HSP90 refold inh)
CCN(CC(=O)NCc1ccc(F)cc1)C(=O)/C=C/c1ccc(OC)cc1	none
Cn1nc(-c2ccc(Cl)cc2)c2cc(C(=O)N3CCN(c4ccccn4)CC3)sc21	TWEAK-Fn14 inh 79, TROY signal inh 52
C#CCN1C(=O)S/C(=C/C=C/c2ccc(N(C)C)cc2)C1=O	HSP90 refold inh 21.0 (no result: aSyn UTR inh)
CC(=O)Nc1ccc(NC(=O)c2nc(S(=O)(=O)Cc3ccccc3)ncc2Cl)cc1	TWEAK-Fn14 inh 58
N#Cc1c(C#N)c(SSc2c(C#N)c(C#N)c(N)n2-c2ccccc2)n(-c2ccccc2)c1N	TRAIL sens C8 79.0 (no result: aSyn UTR inh, HSP90 refold inh)
CN(C)Cc1cn(CC[C@@H]2CC[C@@H](NC(=O)Nc3ccccc3F)[C@@H](CO)O2)nn1	none (no result: aSyn UTR inh, HSP90 refold inh, TWEAK-Fn14 inh, TROY signal inh)
CC(C)(C)OC(=O)NCCc1onc(-c2ccccc2F)c1C(=O)O	none (no result: aSyn UTR inh, HSP90 refold inh)
CCOC(=O)[C@]12CCC=C1N(Cc1ccc(Cl)cc1Cl)C(=O)[C@H](CC(=O)NCc1ccccc1)C2	none (no result: aSyn UTR inh, HSP90 refold inh)
COc1ccc(NC(=O)CSc2ccc3ccccc3c2)cc1S(=O)(=O)N1CCCCC1	TWEAK-Fn14 inh 59
CC1(C(=O)NC2CCCCCC2)CCN1C(=O)Cc1ccc(-c2ccccc2)cc1 (stereo not drawn)	none (no result: aSyn UTR inh, HSP90 refold inh)
CC1(C(=O)Nc2ccc(Cl)cc2)Cc2c(-c3ccc4c(c3)OCO4)ccnc2O1 (stereo not drawn)	none (no result: aSyn UTR inh, HSP90 refold inh)
COc1ccc(C(=O)CC(Nc2ccc([N+](=O)[O-])cc2)c2ccc(Cl)cc2)cc1 (stereo not drawn)	TWEAK-Fn14 inh 53
COC(=O)[C@@]12C[C@@H](CC(=O)NCc3cccc(C(F)(F)F)c3)C(=O)N(Cc3cccc4ccccc34)C1=CCC(C)(C)C2	none (no result: aSyn UTR inh, HSP90 refold inh, TWEAK-Fn14 inh, TROY signal inh)
CCN(CC)c1ccc2c(Cl)c(Br)c(=O)oc2c1	TWEAK-Fn14 inh 85, HIF-2a block 88
O=C(CSc1nc2ccccc2o1)Nc1ccc(N2CCOCC2)c(Cl)c1	TROY signal inh 52
N/C(=N\OC(=O)c1ccc(Cl)cc1Cl)c1ccccn1	TRAIL sens C8 90.4, aSyn UTR inh 88.8, HSP90 refold inh 91.2, TWEAK-Fn14 inh 100.3, TROY signal inh 80.1
N/C(=N\OC(=O)c1ccc(Cl)cc1[N+](=O)[O-])c1ccccn1	none
CC(CCc1ccccc1)NC(=O)CNC(=O)c1cccs1 (stereo not drawn)	TWEAK-Fn14 inh 61
O=C(N/N=C/c1ccc(OC(F)F)cc1)c1cccc(S(=O)(=O)N2CCOCC2)c1	TWEAK-Fn14 inh 71
COc1cccc(C(=O)Nc2cc(OC)ccc2NC(=O)c2ccco2)c1	TWEAK-Fn14 inh 56
Nc1ncnc2c1C(c1ccccc1)c1c(ccc3ccccc13)O2 (stereo not drawn)	TROY signal inh 57 (no result: aSyn UTR inh, HSP90 refold inh)
COc1cccc(-n2nnnc2SCC(=O)NCc2ccc3c(c2)OCO3)c1	TWEAK-Fn14 inh 81
CC(C)(C)NC(=S)Nc1ccc(Br)cc1	none
COc1cc(C)c(/C=C(\C#N)C(=O)Nc2cccc(C)c2)cc1C(C)C	TWEAK-Fn14 inh 86, TROY signal inh 84
OCCCNc1ncnc2sc(-c3ccccc3)cc12	none
Cc1nn(CCC#N)c2nc(-c3ccccc3)cc(C(F)(F)F)c12	TROY signal inh 52
O=c1cc(-c2ccccc2)[nH]n1-c1ccccc1	TROY signal inh 53 (no result: aSyn UTR inh, HSP90 refold inh)
CCC(=O)N1CCC1(C)C(=O)Nc1cccc(OC)c1OC (stereo not drawn)	none (no result: aSyn UTR inh, HSP90 refold inh)
CCCN1CNC(=S)N(c2ccc(C(=O)OCC)cc2)C1	none
Nc1ccc(C(=O)NNC(=O)C2COc3ccccc3O2)cc1[N+](=O)[O-] (stereo not drawn)	none (no result: HSP90 refold inh)
O=C(NNc1ccccc1[N+](=O)[O-])Nc1ccccc1	none
